This note sets out measurements from ChEMBL document CHEMBL1961873, “Compounds: GSK PKIS; Assays: Nanosyn kinase panel” (2012).

Assay [1] concerns the target T1, 3-phosphoinositide-dependent protein kinase 1 (Homo sapiens) (UniProt O15530).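 Further: values are mean inhibition of PDK1.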
T1 sequence (whole entry): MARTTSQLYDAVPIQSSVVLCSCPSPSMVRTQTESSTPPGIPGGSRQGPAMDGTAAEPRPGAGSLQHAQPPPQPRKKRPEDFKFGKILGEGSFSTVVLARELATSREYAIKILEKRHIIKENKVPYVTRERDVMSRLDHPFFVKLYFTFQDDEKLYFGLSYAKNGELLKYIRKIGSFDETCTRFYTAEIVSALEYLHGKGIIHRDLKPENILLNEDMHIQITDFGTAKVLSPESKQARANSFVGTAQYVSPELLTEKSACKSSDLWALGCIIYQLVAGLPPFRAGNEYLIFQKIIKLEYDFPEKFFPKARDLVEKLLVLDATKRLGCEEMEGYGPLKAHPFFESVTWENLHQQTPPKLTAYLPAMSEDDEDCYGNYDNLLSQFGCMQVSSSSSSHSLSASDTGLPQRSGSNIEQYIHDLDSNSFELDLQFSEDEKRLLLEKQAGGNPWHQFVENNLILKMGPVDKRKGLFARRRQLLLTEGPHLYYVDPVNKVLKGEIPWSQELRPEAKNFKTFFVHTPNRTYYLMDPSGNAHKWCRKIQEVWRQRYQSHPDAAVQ
The following applies: at 0.1 µM.

Assay [2] deals with cAMP-dependent protein kinase catalytic subunit alpha (Homo sapiens) (UniProt P17612). The following applies: at 0.1 µM.
Assay [3] shares this target. The following applies: at 1 µM.
For assay [4], the target named is Protein kinase C alpha type (Homo sapiens) (UniProt P17252). The note with it: at 0.1 µM.
For assay [5] the target is unchanged. The following applies: at 1 µM.
Assay [6] addresses Protein kinase C beta type (Homo sapiens) (UniProt P05771). The following applies: at 0.1 µM.
Assay [7] shares this target. The note with it: at 1 µM.
For assay [8], the target named is Protein kinase C eta type (Homo sapiens) (UniProt P24723). The following applies: at 0.1 µM.
For assay [9] the target is unchanged. The note with it: at 1 µM.
For assay [10], the target named is Protein kinase C gamma type (Homo sapiens) (UniProt P05129). The following applies: at 0.1 µM.
For assay [11] the target is unchanged. The note with it: at 1 µM.
Assay [12] has as its target T2, Protein kinase C iota type (Homo sapiens) (UniProt P41743).
T2 sequence (whole entry): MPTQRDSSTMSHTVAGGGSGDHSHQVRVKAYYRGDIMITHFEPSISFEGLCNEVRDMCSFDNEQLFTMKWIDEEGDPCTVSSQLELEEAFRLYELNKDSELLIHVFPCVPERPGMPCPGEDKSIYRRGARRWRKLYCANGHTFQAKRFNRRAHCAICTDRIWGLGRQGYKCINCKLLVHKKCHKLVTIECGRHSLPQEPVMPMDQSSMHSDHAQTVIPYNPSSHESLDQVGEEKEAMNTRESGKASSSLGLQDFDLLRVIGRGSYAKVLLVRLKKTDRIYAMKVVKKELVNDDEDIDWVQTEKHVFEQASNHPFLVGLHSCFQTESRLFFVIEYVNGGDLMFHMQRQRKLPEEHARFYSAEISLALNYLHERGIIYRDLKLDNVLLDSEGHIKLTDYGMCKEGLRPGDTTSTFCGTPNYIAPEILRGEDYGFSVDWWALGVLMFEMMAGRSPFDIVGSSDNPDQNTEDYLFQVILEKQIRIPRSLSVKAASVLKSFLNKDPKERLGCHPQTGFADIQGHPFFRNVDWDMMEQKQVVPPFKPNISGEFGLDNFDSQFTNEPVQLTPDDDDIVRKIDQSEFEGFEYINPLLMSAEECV
The following applies: at 0.1 µM.

The target of assay [13] is T2, Protein kinase C iota type (Homo sapiens). The note with it: at 1 µM.
The target of assay [14] is Protein kinase C theta type (Homo sapiens) (UniProt Q04759). The note with it: at 0.1 µM.
For assay [15] the target is unchanged. The following applies: at 1 µM.
In assay [16] the target is Protein kinase C beta type (Homo sapiens) (UniProt P05771). The note with it: at 0.1 µM. The source holds these as a separate data set.
For assay [17] the target is unchanged. The note with it: at 1 µM. The source holds these as a separate data set.
The target in assay [18] is T3, Serine/threonine-protein kinase D1 (Homo sapiens) (UniProt Q15139).
T3 sequence (whole entry): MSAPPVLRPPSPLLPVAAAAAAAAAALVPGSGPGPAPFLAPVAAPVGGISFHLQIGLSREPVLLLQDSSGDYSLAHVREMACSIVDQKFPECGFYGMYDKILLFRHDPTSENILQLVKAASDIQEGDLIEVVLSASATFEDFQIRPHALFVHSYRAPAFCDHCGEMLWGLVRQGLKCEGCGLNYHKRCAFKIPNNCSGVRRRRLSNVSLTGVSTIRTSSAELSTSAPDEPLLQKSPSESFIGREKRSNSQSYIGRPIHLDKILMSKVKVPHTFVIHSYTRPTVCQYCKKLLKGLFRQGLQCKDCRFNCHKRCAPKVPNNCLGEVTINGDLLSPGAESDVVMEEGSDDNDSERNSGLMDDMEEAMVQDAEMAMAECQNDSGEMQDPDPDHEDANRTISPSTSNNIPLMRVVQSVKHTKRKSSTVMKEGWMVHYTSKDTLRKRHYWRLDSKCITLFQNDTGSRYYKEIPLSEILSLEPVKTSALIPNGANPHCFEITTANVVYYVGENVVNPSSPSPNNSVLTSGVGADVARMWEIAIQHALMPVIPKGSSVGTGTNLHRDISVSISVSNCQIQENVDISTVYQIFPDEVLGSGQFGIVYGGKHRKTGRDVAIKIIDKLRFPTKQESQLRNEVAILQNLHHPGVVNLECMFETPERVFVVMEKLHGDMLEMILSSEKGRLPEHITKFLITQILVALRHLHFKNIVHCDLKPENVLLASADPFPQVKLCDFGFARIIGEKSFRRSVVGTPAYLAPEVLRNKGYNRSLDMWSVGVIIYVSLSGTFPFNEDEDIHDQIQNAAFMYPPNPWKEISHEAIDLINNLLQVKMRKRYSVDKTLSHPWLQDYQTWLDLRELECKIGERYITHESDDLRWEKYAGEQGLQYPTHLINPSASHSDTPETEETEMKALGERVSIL
The following applies: at 0.1 µM.

Assay [19] has as its target T3, Serine/threonine-protein kinase D1 (Homo sapiens). The note with it: at 1 µM.
Assay [20] addresses T4, Serine/threonine-protein kinase D2 (Homo sapiens) (UniProt Q9BZL6).
T4 sequence (whole entry): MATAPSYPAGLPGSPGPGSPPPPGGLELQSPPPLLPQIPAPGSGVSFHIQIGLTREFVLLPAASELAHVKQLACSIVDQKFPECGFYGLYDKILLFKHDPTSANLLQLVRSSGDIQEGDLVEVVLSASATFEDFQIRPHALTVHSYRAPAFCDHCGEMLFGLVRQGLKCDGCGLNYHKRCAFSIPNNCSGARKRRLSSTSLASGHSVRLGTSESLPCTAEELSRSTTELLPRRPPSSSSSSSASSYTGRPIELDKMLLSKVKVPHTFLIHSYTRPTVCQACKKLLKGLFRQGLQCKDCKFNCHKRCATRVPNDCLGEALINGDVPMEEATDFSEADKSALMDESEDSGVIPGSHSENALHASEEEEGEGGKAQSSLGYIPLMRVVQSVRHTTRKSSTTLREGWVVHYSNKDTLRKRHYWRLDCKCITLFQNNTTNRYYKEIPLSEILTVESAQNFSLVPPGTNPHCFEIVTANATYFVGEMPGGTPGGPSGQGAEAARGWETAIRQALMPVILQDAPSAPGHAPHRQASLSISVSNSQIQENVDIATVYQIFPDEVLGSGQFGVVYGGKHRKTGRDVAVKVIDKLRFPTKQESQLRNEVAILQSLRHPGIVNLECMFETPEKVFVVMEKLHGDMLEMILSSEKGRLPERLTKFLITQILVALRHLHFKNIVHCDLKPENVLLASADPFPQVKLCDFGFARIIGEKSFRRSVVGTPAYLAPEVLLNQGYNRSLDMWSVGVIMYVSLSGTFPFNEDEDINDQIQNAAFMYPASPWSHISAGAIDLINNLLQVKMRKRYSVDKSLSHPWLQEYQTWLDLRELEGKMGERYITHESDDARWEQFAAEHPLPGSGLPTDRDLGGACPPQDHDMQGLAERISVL
The following applies: at 0.1 µM.

Sequence of Protein kinase C eta type (Homo sapiens) (P24723 whole entry): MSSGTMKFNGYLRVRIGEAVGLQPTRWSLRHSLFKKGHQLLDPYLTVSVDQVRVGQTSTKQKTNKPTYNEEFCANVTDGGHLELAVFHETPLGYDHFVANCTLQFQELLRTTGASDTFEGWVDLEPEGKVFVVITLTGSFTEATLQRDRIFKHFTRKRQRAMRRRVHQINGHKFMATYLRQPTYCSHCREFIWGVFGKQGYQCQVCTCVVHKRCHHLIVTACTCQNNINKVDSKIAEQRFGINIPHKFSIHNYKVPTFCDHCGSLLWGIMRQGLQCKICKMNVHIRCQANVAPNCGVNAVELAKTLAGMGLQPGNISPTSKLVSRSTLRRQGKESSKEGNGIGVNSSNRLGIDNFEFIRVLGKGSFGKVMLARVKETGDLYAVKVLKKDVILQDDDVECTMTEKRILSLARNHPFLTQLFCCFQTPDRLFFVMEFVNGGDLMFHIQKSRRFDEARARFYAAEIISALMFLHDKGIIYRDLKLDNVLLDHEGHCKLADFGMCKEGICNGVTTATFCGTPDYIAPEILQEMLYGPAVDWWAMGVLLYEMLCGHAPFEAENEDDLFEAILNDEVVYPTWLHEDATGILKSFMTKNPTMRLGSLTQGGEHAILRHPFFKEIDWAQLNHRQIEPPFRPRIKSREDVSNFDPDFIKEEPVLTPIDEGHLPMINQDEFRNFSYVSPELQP
Sequence of Protein kinase C beta type (Homo sapiens) (P05771 2-671 limits assumed): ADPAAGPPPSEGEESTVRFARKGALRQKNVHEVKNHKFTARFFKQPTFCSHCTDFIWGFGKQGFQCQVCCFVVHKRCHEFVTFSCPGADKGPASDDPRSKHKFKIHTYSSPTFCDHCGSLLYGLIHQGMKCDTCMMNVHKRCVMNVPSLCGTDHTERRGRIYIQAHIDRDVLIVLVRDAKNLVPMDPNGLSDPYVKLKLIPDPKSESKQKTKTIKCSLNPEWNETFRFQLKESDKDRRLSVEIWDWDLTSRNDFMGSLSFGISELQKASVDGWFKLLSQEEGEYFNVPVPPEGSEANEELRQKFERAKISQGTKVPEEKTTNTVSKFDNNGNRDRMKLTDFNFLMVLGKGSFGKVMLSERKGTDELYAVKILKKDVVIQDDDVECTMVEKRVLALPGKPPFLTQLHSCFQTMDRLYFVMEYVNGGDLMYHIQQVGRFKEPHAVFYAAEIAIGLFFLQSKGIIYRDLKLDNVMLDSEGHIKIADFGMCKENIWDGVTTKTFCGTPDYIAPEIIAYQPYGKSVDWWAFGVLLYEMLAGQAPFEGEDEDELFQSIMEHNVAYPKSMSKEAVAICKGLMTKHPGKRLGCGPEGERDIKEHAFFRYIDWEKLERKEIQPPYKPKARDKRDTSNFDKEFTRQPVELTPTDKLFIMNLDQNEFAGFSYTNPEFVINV
Sequence of Protein kinase C theta type (Homo sapiens) (Q04759 whole entry, looked up): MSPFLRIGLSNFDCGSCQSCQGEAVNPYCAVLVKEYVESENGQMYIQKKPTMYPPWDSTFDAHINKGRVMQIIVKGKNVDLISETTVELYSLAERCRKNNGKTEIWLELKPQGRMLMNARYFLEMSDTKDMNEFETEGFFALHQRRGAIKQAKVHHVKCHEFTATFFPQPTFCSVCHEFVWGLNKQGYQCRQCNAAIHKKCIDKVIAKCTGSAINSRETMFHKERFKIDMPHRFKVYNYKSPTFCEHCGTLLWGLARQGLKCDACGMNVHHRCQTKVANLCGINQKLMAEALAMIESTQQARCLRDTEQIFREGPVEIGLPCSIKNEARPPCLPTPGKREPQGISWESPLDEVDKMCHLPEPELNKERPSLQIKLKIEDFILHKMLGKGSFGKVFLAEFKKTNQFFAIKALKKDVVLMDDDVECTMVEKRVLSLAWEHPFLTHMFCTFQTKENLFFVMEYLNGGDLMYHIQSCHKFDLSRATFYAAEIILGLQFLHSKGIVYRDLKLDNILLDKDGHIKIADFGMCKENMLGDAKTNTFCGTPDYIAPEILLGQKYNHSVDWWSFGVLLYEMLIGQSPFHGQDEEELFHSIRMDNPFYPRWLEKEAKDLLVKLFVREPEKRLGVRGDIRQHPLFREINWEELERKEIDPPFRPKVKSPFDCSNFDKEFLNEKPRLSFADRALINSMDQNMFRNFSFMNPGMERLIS

The inhibition is the drop in the measured response relative to a control, in per cent. For the molecule `COc1cc2ncn(-c3cc(OCc4ccccc4S(C)(=O)=O)c(C#N)s3)c2cc1OC`, the inhibition in assay [1] is 5.59%; in assay [2], 2.29%; in assay [3] it was 3.77%; in [4], 1.33%; in assay [5], 2.72%; in assay [6] it was 2.71%. Also, the inhibition is 5.16% in assay [7]; 0.91% in assay [8]; -1.63% in assay [9]; 1.77% in assay [10]; 6.46% in assay [11]; 2.06% in assay [12]. For the same molecule, the inhibition in assay [13] was found to be 3.79%; in assay [14] it was 2.44%; in assay [15], 3.61%; in assay [16], 1.55%; in assay [17] it was 4.05%; in assay [18], 2.92%. In addition, the figures for the inhibition in [19] and in assay [20] were 5.45% and 3.97%, respectively.
On to `CS(=O)(=O)Nc1cccc(-c2ccc3c(NC(=O)C4CC4)n[nH]c3c2)c1`, for which the inhibition was -0.34% in assay [1]; 0.91% in assay [2]; 1.02% in [3]; 0.79% in [4]; 1.61% in assay [5]; -1.18% in assay [6]. For the same molecule, the inhibition in [7] is -0.16%; in [8] it was 1.82%; in [9] it was 3.34%; in assay [10] it was 1.6%; in [11] it was 1.59%; in [12], 0.49%. In addition, the inhibition is 0.91% in assay [13]; -0.5% in assay [14]; -0.76% in assay [15]; -0.25% in assay [16]; 0.61% in [17]; 0.96% in assay [18]. In addition, the inhibition in assay [19] is 2.34%; in assay [20], 2.1%.
Turning to `[O-][S+]1CCN(Cc2ccc(-c3ccc4ncnc(Nc5ccc(OCc6ccccc6)c(Cl)c5)c4c3)o2)CC1`, the inhibition turned out to be 0.06% in assay [1]; 2.94% in [2]; 7.99% in assay [3]; 0.05% in [4]; 0.88% in [5]; 0.56% in assay [6]. Moreover, the inhibition in [7] is 0.65%; in assay [8], 1.86%; in assay [9], 2.18%; in assay [10], -0.93%; in [11], 3.28%; in [12] it was 1.72%. Besides, the inhibition in [13] came to 1.88%; in assay [14], 1.06%; in assay [15] it was 1.03%; in [16], 0.97%; in [17], 2.88%; in [18], 1.74%. Besides, the figures for the inhibition in [19] and in assay [20] were 2.75% and 1.16%, respectively.
Take `Cc1ccc(C(=O)NC2CC2)cc1-c1ccc2[nH]ncc2c1`: the inhibition in assay [1] is -3.15%; in assay [2] it was -2.46%; in [3], 0.47%; in assay [4] it was -0.47%; in [5], 0.07%; in assay [6], -0.41%. Further, the inhibition in assay [7] is -0.31%; in assay [8], -4.21%; in assay [9], -3.72%; in [10], -0.11%; in assay [11] it was 0.02%; in [12] it was -1.83%. The inhibition is -1.13% in assay [13]; -1.64% in [14]; 0.05% in [15]; -0.94% in assay [16]; -0.69% in assay [17]; -4.08% in assay [18]. In addition, the inhibition was -2.68% in assay [19] and -2.91% in assay [20].
As to `Cc1cc(-c2ccccn2)cc(C)c1/C=C/c1cncc(-c2nn[nH]n2)c1`, the inhibition in [1] is -0.5%; in assay [2], 1.63%; in assay [3], 1.8%; in assay [4] it was 0.99%; in assay [5] it was 3.52%; in assay [6], 0.54%. Moreover, the inhibition in [7] turned out to be 0.37%; in [8], 2.25%; in [9], 5.16%; in [10] it was 1.57%; in assay [11] it was 2.83%; in assay [12], 0.86%. The inhibition was determined as 1.38% in [13]; 1.86% in [14]; 3.08% in assay [15]; 1.2% in [16]; 2.79% in [17]; 6.68% in [18]. For the same molecule, the results for the inhibition in assay [19] and in [20] were 11% and 6.87%, respectively.
As for `CCCN1CCCC(c2ccc(Nc3nc(Nc4cc(F)ccc4C(N)=O)c4cc[nH]c4n3)c(OC)c2)C1` (stereo not given), the inhibition in [1] was 2.08%; in assay [2], 2.2%; in [3], 2.23%; in [4], 2.24%; in assay [5], 15.9%; in [6], -0.31%. Further, the inhibition in assay [7] is 3.2%; in assay [8], 1.86%; in assay [9], 1.44%; in assay [10], 5.05%; in [11] it was 22%; in [12] it was 0.84%. The inhibition came to 2.93% in [13]; 1.64% in [14]; 4.89% in assay [15]; 1.85% in assay [16]; 5.27% in assay [17]; 32.2% in assay [18]. In addition, the inhibition in assay [19] was 79.5%; in [20], 25.9%.
Turning to `Nc1nccc(-c2c(-c3ccc(F)cc3)ncn2CCCN2CCOCC2)n1`, the inhibition in assay [1] is 0.38%; in assay [2] it was 3.31%; in [3] it was 9.33%; in assay [4], 0.84%; in assay [5], 4.5%; in assay [6] it was 1.5%. Moreover, the inhibition in [7] amounted to 7.05%; in [8], 4.26%; in assay [9], 7.49%; in assay [10], 3.25%; in [11], 6.84%; in assay [12], 3.1%. Moreover, the inhibition in assay [13] came to 3.21%; in assay [14], 2.24%; in assay [15], 3.31%; in [16] it was 3.01%; in assay [17] it was 7.42%; in assay [18], 4.07%. Moreover, the figures for the inhibition in [19] and in assay [20] were 5.03% and 5.14%, respectively.
